Target: Torsin-1A (Homo sapiens) (UniProt O14656)
Experiment: torsin A binders from cell lysate, primary screen, small-molecule microarray, wild-type, 635/667 nm (AID 1149)
Settings: COS7 hTOR1A-WT lysate, 635 nm fluorescence, higher = more signal

Torsin-1A (Homo sapiens), sequence (O14656 whole entry, looked up): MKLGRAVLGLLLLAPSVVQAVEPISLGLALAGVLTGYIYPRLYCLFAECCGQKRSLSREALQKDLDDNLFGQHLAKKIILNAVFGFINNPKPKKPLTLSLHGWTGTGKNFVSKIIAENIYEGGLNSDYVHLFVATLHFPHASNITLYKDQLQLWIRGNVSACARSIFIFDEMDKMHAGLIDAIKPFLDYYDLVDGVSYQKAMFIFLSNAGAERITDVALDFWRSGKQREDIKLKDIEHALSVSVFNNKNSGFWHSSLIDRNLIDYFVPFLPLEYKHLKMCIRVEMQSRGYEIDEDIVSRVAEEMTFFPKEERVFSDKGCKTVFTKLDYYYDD

Structure (SMILES) | composite z-score
CC(=O)N1CC(C(O)C2C=CC3C(=O)NC(=O)C3N2Nc2ccc(Cl)cc2Cl)c2ccccc21 (stereo unspecified) | -0.291
COc1cc2c(cc1OC)CN(C(=O)[C@@H]1[C@H]3C(=O)O[C@H](c4ccccc4)[C@H](c4ccccc4)N3[C@H](c3ccc(O)cc3)[C@@]13C(=O)Nc1ccc(C#CCCO)cc13)CC2 | -0.0185
NCCCCCNC(=O)[C@H]1C[C@H]2C(=O)N[C@@H](Cc3ccccc3)C(=O)N2[C@H]1c1ccc(O)cc1 | 0.756
CC(C)OC(=O)CC(=O)CC(O)c1ccc([N+](=O)[O-])cc1 (stereo unspecified) | 0.913
CCCNC(=O)[C@@]1(C)c2ccccc2C(=O)N(Cc2ccccc2)[C@H]1c1ccc(CO)cc1 | -0.102
COC(=O)[C@@]1(Cc2ccc(OC)cc2)[C@H]2c3cc(C(=O)N4CCCC4)n(Cc4cc(C)n(C)n4)c3C[C@H]2CN1C(=O)c1ccccc1 | 0.544
C=CCC(OC(C)=O)[C@@H]1[C@@H](N(Cc2ccc(-c3cccc(C(F)(F)F)c3)o2)C(=O)c2ccc(C)cc2)c2cc(OCCCO)ccc2N1C(=O)Cc1ccc(OC)cc1 (stereo partly specified) | -0.425
CC(=O)n1cc(C(O)C2C=CC3C(=O)N(c4ccccc4)C(=O)C3N2Nc2ccc(C(C)C)cc2)c2ccccc21 (stereo unspecified) | -0.285
C=CCC(OC(C)=O)[C@@H]1[C@@H](N(Cc2ccc(-c3ccccc3)cc2)C(=O)c2ccc(C)cc2)c2cc(OCCCO)ccc2N1C(=O)Cc1ccc2ccccc2c1 (stereo partly specified) | 0.0508
COc1cc(C(O)C2C=CC3C(=O)N(Cc4ccccc4)C(=O)C3N2n2cnnc2)cc(OC)c1OC (stereo unspecified) | 0.683
COc1ccc(C(=O)Nc2cccc(CN3C(=O)[C@@]4(O[C@@H](CC(=O)N(CCO)Cc5ccccc5)[C@H]([Si](C)(C)c5ccc(OC)cc5)[C@H]4C)c4ccccc43)c2)cc1 | 0.479

From PubChem BioAssay
